Most compounds without a hit are left out; they make up all but 19% or so of the library.
HT1080 IDH1KD tx: HT-1080 IDH1 knockdown cell toxicity (counter line); Potency, µM (top dose mostly 46.1 µM), for inactives: at the top dose activity, negative = toxicity, most hits filed as cytotoxic; 360,000 compounds, 2% hits; HT-1080 IDH1 knockdown viability, ATP luminescence, 48 h;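 note: potency is the fitted concentration of half-maximal effect; 0% = DMSO wells and -100% = cell-free medium wells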
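Assay cells: HT-1080 with IDH1 knockdown, 750 per well, RPMI/5% FBS. Exposure: 48 h at 37 °C following 2 h pre-incubation. Read: CellTiter-Glo luminescence; fitted concentration-response, curve class assigned.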
IL1B secr inh: blocks inflammasome-driven IL-1 beta release | THP-1 LPS/ATP IL-1B secretion, AlphaLISA, 16 h; active compounds read low | activity change, % at 57.5 µM | 360,000 compounds, 4.7% hits; in the data active = activity change below about -50%; inconclusive = mostly about -30% to -49%
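Secreted IL-1B measured by AlphaLISA bead assay after 16 h compound exposure of THP-1 cells; compounds (final up to 57.5 uM) added 1 h before LPS (250 ng/mL) and ATP (1.25 mM) stimulation; lower signal means less secretion.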
TDP1 cell CPT: DT40-hTDP1 cell growth loss with CPT; chicken DT40 Tdp1-/-;hTDP1 cells + 20 nM CPT, ATP luminescence, 48 h; Potency, µM (series often up to 46.2 µM), inactives show at the top dose activity change, negative = growth inhibition, actives largely listed as inhibitors; 420,000 compounds, 12% hits; AID 686979; note: potency is the fitted concentration of half-maximal effect; nearly all actives have a fitted effect of over 55% in size
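Cell growth measured by CellTiter-Glo luminescence after a minimum 48 h, 37 C compound exposure with 20 nM CPT in Tdp1-knockout DT40 cells stably expressing hTDP1, seeded 400/well; qHTS titration format.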
DT40 TDP1 no CPT: qHTS for Inhibitors of human tyrosyl-DNA phosphodiesterase 1 (TDP1): qHTS in cells in absence of CPT; AID 686978, 2013; Potency, µM (series often up to 46.2 µM), inactives show at the top dose activity change, negative = growth inhibition, actives largely listed as inhibitors; 420,000 compounds, 15% hits; DT40 Tdp1-/- hTDP1 cells, no CPT, ATP luminescence, 48 h; note: potency is the fitted concentration of half-maximal effect; nearly all actives have a fitted effect of over 55% in size
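Camptothecin absent (DMSO only). Human TDP1-complemented DT40 knockout cells, 400 cells/well, 37 °C for minimum 48 hr; ATP measured via CellTiter-Glo, 30 min dark incubation, luminescence.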
HT1080NT lethal: kills 2HG-producing HT-1080-NT fibrosarcoma cells. HT-1080-NT fibrosarcoma viability, CellTiter-Glo ATP luminescence, 48 h. Potency, µM (top dose mostly 46.1 µM), inactives show at the top dose activity, negative = less viability, usual class: cytotoxic. 360,000 compounds, 1.6% hits. AID 686970;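 note: NT is the 2HG producing partner of a matched IDH1 knockdown line; potency is the fitted concentration of half-maximal effect; 0% = DMSO-treated cells and -100% = media-only wells without cells; nearly all actives have a fitted effect of over 55% in size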
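Compounds were tested in concentration-response format on HT-1080-NT cells for 48 hours at 37 degrees C. Cell viability came from CellTiter-Glo luminescence; curves were classified by r2, response magnitude and activity.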
Numbers without * were called inactive; i = inactive; ? = inconclusive; / = no result shown; [ ] = dose if it differs, or a comment. Unless noted, calls come from the whole dose curve; as a rule, active = well fitted curve in the direction sought with a large enough effect; inconclusive = small, poorly fitted or top-dose-only effect, or another doubt; inactive = no such curve, though single readings can be large; an effect the other way counts as inactive or inconclusive. Unless noted, % is set by controls: 0 for no effect and ±100 for the full control effect.

SMILES	HT1080 IDH1KD tx	IL1B secr inh	TDP1 cell CPT	DT40 TDP1 no CPT	HT1080NT lethal
Cc1occc1C(=O)Nc1ccc(OCc2ccccc2)cc1	?	31	-14%	16µM*	?
CC(=O)N1CCc2cc(S(=O)(=O)NCCC(=O)NCCc3ccccc3)ccc21	-1%	29	?	?	2%
COc1ccc(S(=O)(=O)NCCc2csc3nc(-c4ccc(Cl)cc4)nn23)cc1C	/	/	16µM*	13µM*	/
O=C1CCCCC(=O)[C@H](O)C[C@H](COCc2ccccc2)O1	22%	25	-13%	0%	12%
COc1cccc(N(C(=O)CCl)C(C(=O)NCCc2ccccc2)c2cccs2)c1 (centres undefined)	1.3µM*	?	4.1µM*	4.6µM*	1.6µM*
CCOc1ccc(/C=C/c2nc(C#N)c(Nc3ccc(OC)cc3)o2)cc1	/	/	21µM*	16µM*	/
CC(/C=C/c1ccccc1)=N\NC(N)=S	-14%	0	18µM*	21µM*	3%
O=C(NCCn1cc(SCc2ccccc2)c2ccccc21)c1c(F)cccc1F	?	?	?	23µM*	-18%
COc1cccc(C(=O)CC2(O)C(=O)N(Cc3ccccc3)c3ccccc32)c1 (centres undefined)	/	/	6.5µM*	6.5µM*	/
COc1ccc(N(CC(=O)Nc2ccc(S(=O)(=O)N3CCOCC3)cc2)S(=O)(=O)c2ccccc2)cc1	1%	0	16µM*	18µM*	-1%
CCc1nn(CC(=O)NCc2ccc(OC)c(OC)c2)c(=O)c2cc3sc(C)cc3n12	/	/	?	-2%	/
O=C(Nc1ccc(F)cc1)c1cc(-c2ccncc2)nc2c(Cl)cccc12	-17%	-11	?	?	-9%
O=[N+]([O-])c1cc(C(F)(F)F)cc([N+](=O)[O-])c1NCCNC(=S)Nc1cccc(F)c1	-22%	-53*	?	26µM*	-24%
COc1ccccc1NC(=O)C1CCN(S(=O)(=O)c2ccc3c(c2)oc(=O)n3C)CC1	/	/	-15%	?	/
CC(C)(C)CC(C)(C)c1ccc(O)c(CN2CCN(CCC#N)CC2)c1	-21%	-57*	?	23µM*	8%
Cc1ccc(N2C(=O)CCC(C(=O)O)C2c2cccs2)cc1 (centres undefined)	0%	-2	3%	-14%	15%
CCn1cc(C(=O)NCc2ccccc2)c(=O)c2cc(S(=O)(=O)N3CCOCC3)ccc21	/	/	-21%	-12%	/
Cc1cc(Cn2cnc3c2C[C@@H](C(=O)O)N(C(=O)C(c2ccccc2)c2ccccc2)C3)ccc1N(C)C	/	/	-86%	2%	/
CN(C)c1ccc(/C=C/c2cccc[n+]2[O-])cc1	8%	/	2%	4%	18%
COc1ccc(CNC(=O)c2ccc3nc(-c4ccc(F)cc4)c(-c4ccc(F)cc4)nc3c2)cc1	/	/	-20%	-27%	/
Cc1cc2oc3ccc(NCCCn4ccnc4)cc3c(=O)c2cc1C	?	14	?	15µM*	?
COc1ccc(-c2[nH]c(-c3ccc(C(=O)O)cc3)nc2-c2ccccc2)cc1	7%	14	-14%	-25%	5%
CC(C)c1ccc(NC(=O)Nc2nc(CN)cs2)cc1	-24%	-20	?	?	-16%
COc1ccc(NC(=O)Cc2coc3cc(C)ccc23)cn1	1%	-19	1%	-9%	0%
COc1ccc2c(c1)c1ccc3c(c1n2C)C(=O)C=CC3=O	-5%	-6	0.73µM*	0.52µM*	-2%
SMILES	HT1080 IDH1KD tx	IL1B secr inh	TDP1 cell CPT	DT40 TDP1 no CPT	HT1080NT lethal
O=C(Nc1ccc(F)cc1)C(c1ccccc1OC(F)(F)F)N1CCN(c2cccc(C(F)(F)F)n2)CC1 (centres undefined)	-23%	-2	?	?	-14%
C[C@@H]1CC=C[C@H]2[C@H]1C(=O)N(Cc1ccccc1)[C@H]2c1ccc(F)c(/C=C/c2ccccc2)c1	?	13	8.2µM*	8.2µM*	?
Cc1ccc(-c2nnc(C3CCN(S(=O)(=O)c4ccc(C)c(C)c4)CC3)o2)cc1	/	/	?	26µM*	/
COc1ccc2c(CC(=O)OCC(=O)N3CCc4ccccc43)coc2c1	0%	13	?	18µM*	1%
CC(C)CN(/C=N/c1sc2c(c1C#N)CCCCC2)CC(C)C	6%	16	21µM*	15µM*	9%
CC(=O)N1CCC2(CCCN(c3cccc(-c4ccccc4)c3)C2)CC1	/	/	16µM*	?	/
COc1ccc(CNC(=O)c2ccc(-c3nc(CSc4ccc(C)cc4)c(C)o3)cc2)c(OC)c1	/	/	8.2µM*	?	/
COC(=O)CCCCCCCCC(O)CN(C)C (centres undefined)	?	23	?	16µM*	7%
COc1ccc(C)cc1NC(=O)CCCN1C(=O)CN(C)C1=O	8%	16	1%	-7%	9%
CCN1C(Nc2ccccc2)=NC[C@@H]1C	4%	18	10%	8%	-1%
C/C=N/NC(=O)CCNC(=O)c1ccccc1	-21%	0	8%	-9%	-6%
CC(=O)c1c(C)[nH]c(C(=O)OCc2csc(CC(=O)Nc3ccccc3C)n2)c1C	-5%	-11	18µM*	9.2µM*	-2%
CCOc1ccc(NC(=O)Cn2cc(C(=O)c3ccc(C)c(C)c3)c(=O)c3cc4c(cc32)OCCO4)cc1	/	/	-10%	-17%	/
Cc1csc(Sc2ccc([N+](=O)[O-])cc2C(=O)OCC(=O)NC(=O)NC(C)(C)C)n1	-7%	-1	-24%	?	2%
COc1cccc(/C=C/c2nc(C#N)c(NCCc3ccc(OC)c(OC)c3)o2)c1	/	/	?	-87%	/
O=C(CSC1=Nc2ccccc2C2=NC(CCC(=O)NC3CCCCC3)C(=O)N12)Nc1cccc(C(F)(F)F)c1 (centres undefined)	/	/	?	23µM*	/
CCOC(=O)N1CCc2c(sc3c2c(=O)n(Cc2ccccc2)c(=O)n3CC(=O)Nc2ccc(F)cc2)C1	/	/	5.8µM*	10µM*	/
Cc1cc(C)cc(N=Cc2[nH]c3ccc(Br)c(Cl)c3c2O)c1	?	15	16µM*	?	?
CN(C)c1ccc(/C=C/c2ccc3ccccc3[n+]2C)cc1	1.3µM*	-107*	0.16µM*	0.13µM*	?
O=C(NCc1ccc(F)cc1)c1[nH]c(C(F)(F)F)nc1-c1ccccc1	-15%	0	-26%	?	-22%
CC(=O)Nc1ccc(S(=O)(=O)NCCC(=O)OCc2ccc([N+](=O)[O-])cc2)cc1	18%	i	13µM*	16µM*	12%
O=C(NCC1(N2CCCCC2)CCCC1)c1cnn(-c2nccc(-c3cccs3)n2)c1C1CC1	/	/	7%[9.04 µM]	1%	/
CCC(CC)COC(=O)C(C#N)c1nc2ccccc2nc1N1CCOCC1 (centres undefined)	-11%	-4	?	23µM*	-11%
